Measurements reported in PubChem BioAssay (NCI).
This is part of a sample that, as a whole, favours compounds with a hit. Of some 83,000 tested, about 20% had one in any assay.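 48-hour exposure, single concentration, 96-well plates; percent growth endpoint where 0 means no net growth. Active: below 10.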 A number with no mark means an inactive call. Active and inactive are the calls of the source.

System: HL-60(TB) leukemia
Experiment: NCI-60 one-dose screen, 48 h (100 = growth as untreated, 0 = no growth, -100 = all killed)
Details: 10 µM unless noted

Row | Structure (SMILES) | growth
1 | COc1cc(C(=O)c2cnc(-c3cccc4[nH]ccc34)[nH]2)cc(OC)c1OC | -28.6% (active)
2 | CCCCc1nc(Cl)c(C2CC(c3ccc(S(N)(=O)=O)cc3)=NN2c2cc(Cl)cc(Cl)c2)[nH]1 (stereo not drawn) | 9.72% (active)
3 | O=C1CCC(N2C(=O)c3cccc(NCCCCCCOc4ccc(Nc5nccc(Nc6ccccc6)n5)cc4)c3C2=O)C(=O)N1 (stereo not drawn) | 87.2%
4 | Cn1c2ccccc2c2nnc(N/N=C/c3ccccn3)nc21 | -46.1% (active)
5 | O=C(Nc1ccncc1)C(=O)c1cn(S(=O)(=O)c2cccc(Cl)c2F)c2ccccc12 | 68.5%
6 | COc1cc2cc(C(=O)Nc3ccccc3)c(N)nc2cc1OC | -42.1% (active)
7 | O=C(Nc1ccc(N2CCNCC2)cc1)c1[nH]ncc1Nc1ncnc2sc3c(c12)CCC3 | -49.6% (active)
8 | COc1ccc(-c2cc(-c3cc(OC)c(OC)c(OC)c3)c(C#N)c(=O)n2CCCCC(=O)NO)cc1 | 44%
